Experimental data reported in PubChem BioAssay AID2620 (National Center for Advancing Translational Sciences (NCATS), 2010).
Inconclusive results are not listed. Calls of active or inactive are those of the source. The call rests on the fitted dose curve; in most records, active means well fitted curve in the direction sought with a large enough effect; inconclusive means small, poorly fitted or top-dose-only effect, or another doubt; inactive means no such curve, though single readings can be large or run the other way.

These molecules were tested against Pyruvate kinase PKM (Homo sapiens) (UniProt P14618) (assay: Secondary LDH Assay for Activators of Human Pyruvate Kinase M1 Isoform: for Probe SAR). Conditions: purified hPK-M1, LDH-coupled NADH fluorescence kinetic; series mostly up to 58.2 µM; activity change, negative = inhibition: at the top concentration.
Pyruvate kinase PKM (Homo sapiens), sequence (P14618 whole entry, looked up, canonical isoform): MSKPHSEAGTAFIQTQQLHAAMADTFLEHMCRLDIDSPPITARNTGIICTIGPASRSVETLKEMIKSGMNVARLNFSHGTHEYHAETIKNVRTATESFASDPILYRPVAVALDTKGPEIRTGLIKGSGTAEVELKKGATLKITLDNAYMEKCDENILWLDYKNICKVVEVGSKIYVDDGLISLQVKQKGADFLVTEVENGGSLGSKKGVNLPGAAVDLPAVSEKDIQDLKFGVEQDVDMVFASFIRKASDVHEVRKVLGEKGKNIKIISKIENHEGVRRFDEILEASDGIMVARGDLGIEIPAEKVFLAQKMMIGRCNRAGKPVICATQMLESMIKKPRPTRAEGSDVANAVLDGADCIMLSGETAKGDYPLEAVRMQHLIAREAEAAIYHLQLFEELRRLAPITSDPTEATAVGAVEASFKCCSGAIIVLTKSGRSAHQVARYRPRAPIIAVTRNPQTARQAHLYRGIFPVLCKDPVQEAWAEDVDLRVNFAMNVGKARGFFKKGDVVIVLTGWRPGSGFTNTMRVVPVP
Text: NIH Chemical Genomics Center [NCGC]
Matthew G. Vander Heiden, M.D., Ph.D. [Harvard Medical School, 77 Avenue Louis Pasteur, Boston, MA 02115]
Human pyruvate kinase […] (hPK-M1)enzyme was supplied as a highly purified (>95% pure) preparation from Harvard Medical School and a secondary assay was used to evaluate compounds. This assay couples the formation of pyruvate from […] using lactate dehydrogenase (LDH) and NADH. The depletion of NADH is followed in a fluorescent-based kinetic assay that follows the formation of pyruvate to lactate, as catalyzed LDH. Pyruvate kinase substrates, PEP and ADP, were present in the assay at 0.1 mM and 4 mM respectively. In this kinetic assay initial rates were determined by following the fluorescence of NADH depletion.
NCGC Assay Protocol Summary:
Three uL of substrate mix (final concentration, 50 mM Tris-Cl pH 8.0, 200 mM KCl, 15 mM MgCl2, 0.1 mM PEP, 4.0 mM ADP, and 0.2 mM NADH) was dispensed into black-solid 1536 well plates. 23 nL of compounds were delivered by a pin tool and 1 uL of enzyme mix (final concentrations, 10 nM hPK-M1 and 1 uM of LDH) was added. Plates were immediately placed in ViewLux (Perkin Elmer) and NADH fluorescence was determined at 30 second exposure intervals for between 3 and 6 minutes. Data were normalized to the uninhibited controls.
Further: % of control where 0% means no effect.

Activity change, negative = inhibition, inactive:
O=C1CCc2cc(S(=O)(=O)Nc3cccc(-c4ccccc4)c3)ccc2N1 5.22%
CN(C)c1cccc(S(=O)(=O)N2CCCN(S(=O)(=O)c3ccc4c(c3)OCCO4)CC2)c1 8.35%
Cc1ccc(NS(=O)(=O)c2cc3c(cc2Br)NC(=O)CO3)cc1C 4.41%
O=C1CCc2cc(S(=O)(=O)Nc3ccc(Cl)c(Cl)c3)c(F)cc2N1 3.26%
Cc1ccc(NS(=O)(=O)c2ccc3c(c2)CCO3)cc1C 10.2%
O=C1CCc2cc(S(=O)(=O)Nc3cccc(C(F)(F)F)c3)ccc2N1 19.6%
Nc1cc(S(=O)(=O)N2CCN(S(=O)(=O)c3ccc4c(c3)OCCO4)CC2)ccn1 -1.52%
O=C1c2ccccc2C(=O)N1c1cccnc1 0.813%
Cc1ccc(-c2nc3ccc(Cl)cn3c2Nc2ccccc2)o1 8.02%
O=C1c2ccccc2C(=O)N1C1CCCCC1 -1.77%
Cc1ccc(NS(=O)(=O)c2ccc3c(c2)CCC(C)(C)O3)cc1C 1.91%
O=C1CCc2cc(S(=O)(=O)Nc3cccc(F)c3)ccc2N1 -2.67%
Cc1ccc(NS(=O)(=O)c2ccc3c(c2)oc(=O)n3C)cc1C 9.95%
Cc1ccc(NS(=O)(=O)c2cc3c(cc2C)OCC(=O)N3)cc1C 1.24%
Cc1ccc(NS(=O)(=O)c2cc3c(cc2N(C)C)NC(=O)CC3)cc1C 4.74%
Cc1ccc(NS(=O)(=O)c2ccc(N3CCCC3=O)cc2)cc1C 3.2%
Cc1ccc(NS(=O)(=O)c2cc3c(cc2N(C)C)CCC(=O)N3)cc1C 1.17%
O=C1c2ccccc2C(=O)N1c1cccc2cnccc12 -2.27%
COc1cccc(N2C(=O)c3ccccc3C2=O)n1 2.67%
Cc1cccc(NS(=O)(=O)c2ccc3c(c2)CCC(=O)N3)c1 5.91%
O=C1c2ccccc2C(=O)N1c1cccc(Cl)c1 -4.02%
COc1cccc(Cn2ncc3c4sc(S(C)=O)cc4n(C)c3c2=O)c1 (stereo not given) -3.35%
O=C1CCc2cc(S(=O)(=O)Nc3ccccc3Cl)ccc2N1 -4.68%
O=C1CCc2cc(S(=O)(=O)Nc3cccnc3)ccc2N1 -5.72%
O=C1CCc2cc(S(=O)(=O)Nc3cc(F)cc(Cl)c3)c(F)cc2N1 2.41%
Cc1ccc(NS(=O)(=O)c2cc3c(cc2Cl)CCC(=O)N3)cc1Cl 4.63%
O=C1CCc2cc(S(=O)(=O)Nc3cccc(B(O)O)c3)ccc2N1 -1.4%
Cc1ccc(NS(=O)(=O)c2ccc3c(c2)NC(=O)CO3)cc1C 15.7%
O=C1c2ccccc2C(=O)N1Cc1ccncc1 1.41%
Cc1ccc(NS(=O)(=O)c2cc3c(cc2-c2ccsc2)NC(=O)CO3)cc1C 11.5%
CC(=O)Nc1ccc(S(=O)(=O)Nc2ccc(C)c(C)c2)cc1 3.42%
Cc1ccc(Nc2c(-c3ccc(C)o3)nc3ccccn23)cc1 -25.5%
CNc1cccc(S(=O)(=O)N2CCCN(S(=O)(=O)c3ccc4c(c3)OCCO4)CC2)c1 4.62%
Cc1ccc(NS(=O)(=O)c2ccc3c(c2)CCC(=O)N3)cc1F 0.152%
Cc1ccc(NS(=O)(=O)c2ccc(F)cc2)cc1C 2.07%
Cc1cc(N2C(=O)c3ccccc3C2=O)n[nH]1 -2.21%
O=C1c2ccccc2C(=O)N1c1cccc(=O)[nH]1 6.57%
Cc1ccc(NS(=O)(=O)c2ccc3c(c2)CCCC(=O)N3)cc1C 7.88%
Cc1ccc2nc(-c3ccc(C)o3)c(Nc3ccc4c(c3)OCO4)n2c1 2.02%

outcome, inactive:
O=S(=O)(c1ccc2c(c1)OCCO2)N1CCN(S(=O)(=O)c2c(F)cccc2F)CC1
